Results on 21 compounds are retold here after PubChem BioAssay (NCI).

The panel holds about 79,000 compounds, 15% with a hit somewhere; the sample as a whole holds those more often. A number with no mark means an inactive call. Calls of active or inactive are those of the source. Rule as the data show it: active = growth inhibition above about 70%; inactive = the rest.

Experiment [1] is described as follows: NCI Yeast Anticancer Drug Screen. Data for the rad50 strain (AID 155).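 Also: 0% = growth of vehicle-only cultures of the same strain.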 The following applies: S. cerevisiae rad50 strain growth inhibition; at 50.0 µM; active compounds read high. The gist of the method: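 Yeast carrying a defined DNA repair defect were exposed to test compounds, and growth was compared with vehicle-treated controls to give percent inhibition.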

Experiment [2] in a line: NCI Yeast Anticancer Drug Screen. Data for the mec2-1 strain (AID 157). The following applies: S. cerevisiae mec2-1 strain, at 50.0 µM, active compounds read high. The procedure, abridged: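 Growth inhibition is read against vehicle-treated controls after compound exposure of the mec2-1 yeast strain, which is defective in DNA damage repair or cell cycle control.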
A short description of experiment [3]: NCI Yeast Anticancer Drug Screen. Data for the sgs1 mgt1 strain (AID 161).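 Also: 0% = growth of cultures given vehicle only.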 The following applies: S. cerevisiae sgs1 mgt1 strain, at 50.0 µM, active compounds read high. The gist of the method:
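This yeast growth screen uses a strain with defined DNA-repair lesions; compound-treated growth is compared with vehicle-treated growth.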

Experiment [4] in a line: NCI Yeast Anticancer Drug Screen. Data for the cln2 rad14 strain (AID 165).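 Also: 0% = growth equal to vehicle treated cultures.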 The following applies: S. cerevisiae cln2 rad14 strain, at 50.0 µM, active compounds read high. The procedure, abridged:
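Growth inhibition, relative to vehicle-treated controls, is the read-out. The test organism is a yeast strain with defined genetic alterations, cln2 rad14.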

A short description of experiment [5]: NCI Yeast Anticancer Drug Screen. Data for the bub3 strain (AID 167). The following applies: S. cerevisiae bub3 mutant strain, at 50.0 µM, active compounds read high. The gist of the method:
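Compounds were applied to a genetically altered yeast strain carrying a cell-cycle control defect. Growth inhibition was scored against vehicle-treated controls.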

A short description of experiment [6]: NCI Yeast Anticancer Drug Screen. Data for the mlh1 rad18 strain (AID 175). As to conditions: S. cerevisiae mlh1 rad18 strain growth inhibition; at 50.0 µM; active compounds read high. The gist of the method:
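Cells of a genetically altered yeast strain, deficient in DNA damage repair, were treated with compound. Their growth was then compared with that of vehicle-treated cultures to give inhibition.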

As to `CC(N=Nc1ccccc1)/N=N/c1nn[nH]n1` (stereo unspecified), the growth inhibition in experiment [1] was 23.8%; in experiment [2] it was -12.2%; in experiment [3], -11.6%; in experiment [4] it was -84%; in experiment [5], -22%; in experiment [6] it was -3.25%.
Turning to `CCN(CC)CCN1C(=O)C2C3C=CC(C3)C2C1=O` (stereo unspecified), the growth inhibition in experiment [1] is -15.1%; in experiment [2], -15.4%; in experiment [3] it was 3.25%; in experiment [4], -14.9%; in experiment [5] it was -3.25%; in experiment [6], -14.9%.
Regarding `CCOC(=O)Nc1nc2c(s1)c([N+](=O)[O-])cn2C`, the growth inhibition is 11.6% in experiment [1]; 7% in experiment [2]; 17.1% in experiment [3]; 2.45% in experiment [4]; 4.6% in experiment [5]; 20.6% in experiment [6].
As to `Cc1c(C)c(CO)c(C)c(C)c1CO`, the growth inhibition was -15.8% in experiment [1]; -19.4% in experiment [2]; 15.8% in experiment [3]; 4.9% in experiment [4]; 12.1% in experiment [5]; -2.1% in experiment [6].
As for `CC(=O)NC1CCCC(CC2CCCCC2)C1` (stereo unspecified), the growth inhibition in experiment [1] was 18.4%; in experiment [2], 0.45%; in experiment [3], -7.8%; in experiment [4], -56%; in experiment [5], 17.6%; in experiment [6] it was -14.9%.
For `CC(C)c1ccc2nc3ccc(C(=O)NCCN(C)C)cn3c(=O)c2c1`, the growth inhibition in experiment [1] was -15.8%; in experiment [2] it was -0.25%; in experiment [3], -10.4%; in experiment [4] it was 2.65%; in experiment [5], -1%; in experiment [6], 9%.
Consider `COc1c(NC(=O)c2ccc(Cl)c(Cl)c2)cccc1[N+](=O)[O-]`, for which the growth inhibition was 7.6% in experiment [1]; -9.1% in experiment [2]; 3.35% in experiment [3]; -2.85% in experiment [4]; 1.3% in experiment [5]; -1.3% in experiment [6].
For the compound `CC(=O)Nc1ccc(/C=N/NC(=O)/C=C/c2ccccc2)cc1`, the growth inhibition in experiment [1] is -7.15%; in experiment [2] it was 3.25%; in experiment [3], 6.25%; in experiment [4], -5%; in experiment [5] it was -1%; in experiment [6], 2.15%.
Turning to `Cc1ccc(S(=O)(=O)N2CCCSCCSCCCN(S(=O)(=O)c3ccc(C)cc3)CC2)cc1`, the growth inhibition in experiment [1] was 8.85%; in experiment [2] it was -10.8%; in experiment [3] it was 4%; in experiment [4], -45%; in experiment [5], -10.1%; in experiment [6] it was 2.05%.
`COc1ccc(C(=O)/C=C/c2cccc3ccccc23)cc1`: the growth inhibition in experiment [1] is 15.4%; in experiment [2], 25.7%; in experiment [3], 30.9%; in experiment [4], -3.85%; in experiment [5], 33%; in experiment [6] it was 16.6%.
For the compound `Cc1nc(N)c(N=O)c(=O)[nH]1`, the growth inhibition in experiment [1] is 13.2%; in experiment [2] it was 8.75%; in experiment [3] it was 14.2%; in experiment [4], 9.5%; in experiment [5] it was 10.9%; in experiment [6], 7.35%.
On to `CCn1c2ccccc2c2nnc(NCCCO)nc21`, for which the growth inhibition in experiment [1] is -14.7%; in experiment [2] it was -31.3%; in experiment [3], -16.5%; in experiment [4] it was -1.25%; in experiment [5], -51.7%; in experiment [6] it was 7.55%.
As for `O=CNCC1(c2ccccc2)CCNCC1`, the growth inhibition is 2.25% in experiment [1]; -3.25% in experiment [2]; 8.05% in experiment [3]; -1.7% in experiment [4]; 4.4% in experiment [5]; -4.6% in experiment [6].
With `CCCCC[CH2][Sn]([CH2]CCCCC)([CH2]CCCCC)[NH]S(=O)(=O)c1ccc(C)cc1`, the growth inhibition in experiment [1] is 99.3% (active); in experiment [2], 99.6% (active); in experiment [3] it was 99.5% (active); in experiment [4], 99% (active); in experiment [5] it was 99.2% (active); in experiment [6], 99.3% (active).
In the case of `O=c1[nH]c2cc3ccccc3cc2c2ccccc12`, the growth inhibition in experiment [1] was 21.9%; in experiment [2], 9.6%; in experiment [3] it was 0.8%; in experiment [4], -15.7%; in experiment [5] it was -1.7%; in experiment [6], 14.2%.
Take `Cc1cc(=O)[nH]c(N/N=C/c2ccco2)n1`: the growth inhibition was -20.8% in experiment [1]; -48.8% in experiment [2]; -16.8% in experiment [3]; 6.75% in experiment [4]; -33.8% in experiment [5]; -15.3% in experiment [6].
As to `CCN(CC)CC(=N)N(CC)c1ccccc1`, the growth inhibition in experiment [1] is 26.5%; in experiment [2] it was 6.95%; in experiment [3] it was 4.7%; in experiment [4], 11.9%; in experiment [5], 23.8%; in experiment [6] it was 28.5%.
Consider `CCOc1nc(N)nc(C)c1N=Nc1ccccc1C`, for which the growth inhibition was 18.8% in experiment [1]; 18.1% in experiment [2]; 5.7% in experiment [3]; -12.5% in experiment [4]; 12.2% in experiment [5]; 15.7% in experiment [6].
As for `O=C(Oc1c(Cl)c(Cl)c(Cl)c(Cl)c1Cl)Oc1c(Cl)c(Cl)c(Cl)c(Cl)c1Cl`, the growth inhibition in experiment [1] is -13.7%; in experiment [2] it was -8.25%; in experiment [3] it was 19.1%; in experiment [4], -15.1%; in experiment [5], 12.8%; in experiment [6], 3.4%.
Regarding `COc1ccc(C2CC(c3ccccc3)=NN2c2ccccc2)cc1` (stereo unspecified), the growth inhibition was 0.75% in experiment [1]; -14.4% in experiment [2]; 5.85% in experiment [3]; -7.55% in experiment [4]; 4.85% in experiment [5]; 7.95% in experiment [6].
`O=C(CCN1C(=O)c2ccccc2C1=O)c1cnc(N2C(=O)c3ccccc3C2=O)[nH]1`: the growth inhibition in experiment [1] was 15.6%; in experiment [2], -4.45%; in experiment [3] it was 11.4%; in experiment [4], -22.4%; in experiment [5] it was 18.9%; in experiment [6], 2.5%.
